{"source": "PubChem BioAssay (NCATS)", "note": "Records with an inconclusive call do not appear. Entries that show only a call come without a potency. The source made the active and inactive calls. Calls come from the whole dose curve; as a rule, active = well fitted inhibition curve with a large enough effect; inconclusive = small, poorly fitted or top-dose-only effect; inactive = flat fitted curve, though single readings scatter. Where a SMILES comes first, the peptide text is derived from it. Bridges are numbered along the chain shown (N, C = ends). [ ]: non-standard residue; d: D form. The star is where a group is joined. X1 = CC[C@@H](C)[C@@H](N)C1=N[C@H](C(=O)*)CS1; d(aIle) = CC[C@H](C)[C@@H](N)C(=O)O; dOrn = NCCC[C@@H](N)C(=O)O", "data": [{"target": "Voltage-gated inwardly rectifying potassium channel KCNH2 (Homo sapiens) (UniProt Q12809)", "sequence (Q12809 whole entry, looked up)": "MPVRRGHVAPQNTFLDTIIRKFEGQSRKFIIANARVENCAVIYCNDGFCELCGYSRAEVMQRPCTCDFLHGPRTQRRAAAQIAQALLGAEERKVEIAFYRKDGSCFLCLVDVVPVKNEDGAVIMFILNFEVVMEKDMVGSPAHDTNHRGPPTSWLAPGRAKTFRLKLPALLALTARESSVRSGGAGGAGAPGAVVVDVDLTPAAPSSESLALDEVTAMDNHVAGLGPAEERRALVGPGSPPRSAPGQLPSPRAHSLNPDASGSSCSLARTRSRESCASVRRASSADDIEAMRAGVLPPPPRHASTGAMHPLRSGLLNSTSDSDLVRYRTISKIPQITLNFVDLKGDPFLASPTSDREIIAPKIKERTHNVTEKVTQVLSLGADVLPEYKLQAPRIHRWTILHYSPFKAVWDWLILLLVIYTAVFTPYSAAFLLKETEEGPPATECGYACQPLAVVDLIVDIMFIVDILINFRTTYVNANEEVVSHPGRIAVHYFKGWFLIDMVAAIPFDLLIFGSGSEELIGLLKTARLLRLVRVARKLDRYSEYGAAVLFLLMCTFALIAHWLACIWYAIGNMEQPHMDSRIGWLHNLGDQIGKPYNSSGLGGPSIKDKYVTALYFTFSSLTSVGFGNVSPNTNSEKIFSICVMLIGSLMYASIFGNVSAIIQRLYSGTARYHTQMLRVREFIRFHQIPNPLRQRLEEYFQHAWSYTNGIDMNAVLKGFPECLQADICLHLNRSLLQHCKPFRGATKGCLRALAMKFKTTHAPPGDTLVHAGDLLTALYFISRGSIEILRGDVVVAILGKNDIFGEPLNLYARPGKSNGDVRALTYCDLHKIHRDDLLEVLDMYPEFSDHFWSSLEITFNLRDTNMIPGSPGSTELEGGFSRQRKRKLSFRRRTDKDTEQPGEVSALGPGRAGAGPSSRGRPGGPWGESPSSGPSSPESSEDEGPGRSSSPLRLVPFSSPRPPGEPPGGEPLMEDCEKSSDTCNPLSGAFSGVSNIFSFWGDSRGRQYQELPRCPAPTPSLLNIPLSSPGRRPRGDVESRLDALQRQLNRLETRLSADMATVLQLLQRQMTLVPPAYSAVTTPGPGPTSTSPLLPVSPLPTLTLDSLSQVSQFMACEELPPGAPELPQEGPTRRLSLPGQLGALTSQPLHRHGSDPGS", "assay": "qHTS Assay for Small Molecule Inhibitors of the Human hERG Channel Activity (AID 588834);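 note: lower thallium flux fluorescence means stronger hERG block; nearly all actives have a fitted effect of over 50% in size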; note: potency is the fitted concentration of half-maximal effect", "conditions": "U2OS BacMam hERG, FluxOR thallium flux fluorescence; series mostly up to 46.1 µM", "method_in_brief": "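hERG block measured as reduced thallium-dye (FluxOR) fluorescence after stimulation buffer addition, read over 2 min. Cells were hERG-BacMam-transduced U2OS exposed to compound ~10 min […]; concentration-response fitted with Hill equation for AC50.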", "values": [{"smiles": "CC[C@@H](C)[C@@H](N)C1=N[C@H](C(=O)N[C@@H](CC(C)C)C(=O)N[C@@H](CCC(=O)O)C(=O)N[C@@H](C(=O)N[C@@H]2CCCCNC(=O)[C@@H](CC(N)=O)NC(=O)[C@@H](CC(=O)O)NC(=O)[C@@H](Cc3cnc[nH]3)NC(=O)[C@@H](Cc3ccccc3)NC(=O)[C@@H]([C@H](C)CC)NC(=O)[C@@H](CCCN)NC2=O)[C@@H](C)CC)CS1", "note": "(X1-LE[d(aIle)][dK][dOrn][dI][dF][dH][dD][dN]; lactam 4-C)", "Potency": "inactive"}, {"smiles": "O=C(O)[C@H]1CN(C/C=C/P(=O)(O)O)CCN1", "Potency": "inactive"}, {"smiles": "Oc1ccc(Cl)c2c1CCC2", "Potency": "inactive"}, {"smiles": "CCCCC(O)c1ccccc1", "note": "(stereo not drawn)", "Potency": "inactive"}, {"smiles": "Cc1cc(O)c2c(c1)O[C@@]1(C)CC[C@H]3C(C)(C)CCCC34CO[C@@H]2[C@H]41", "note": "(stereo partly drawn)", "Potency": "inactive"}, {"smiles": "S=C=Nc1ccc(N=C=S)cc1", "Potency": "inactive"}, {"smiles": "O=C(CCCCCCCCCCCCC1CCCC1)Nc1ccc(S(=O)(=O)c2ccc(NC(=O)CCCCCCCCCCCCC3CCCC3)cc2)cc1", "Potency": "inactive"}, {"smiles": "O=C1CC[C@@H](C(=O)N[C@H]2C[C@@H]2c2ccccc2)N1", "Potency": "inactive"}, {"smiles": "CNCC(O)c1ccc(OC(=O)C(C)(C)C)c(OC(=O)C(C)(C)C)c1", "note": "(stereo not drawn)", "Potency": "inactive"}, {"smiles": "CC(C)(C)c1ccc2c(S(=O)(=O)O)c(C(C)(C)C)ccc2c1", "Potency": "inactive"}, {"smiles": "CO[C@H]1C=CO[C@@]2(C)Oc3c(C)c(O)c4c(O)c(cc(O)c4c3C2=O)NC(=O)/C(C)=C\\C=C/[C@H](C)[C@H](O)[C@@H](C)[C@@H](O)[C@@H](C)[C@H](OC(C)=O)[C@@H]1C", "Potency": "inactive"}, {"smiles": "C=Cc1ccc(S(=O)(=O)O)cc1", "Potency": "inactive"}, {"smiles": "CC[C@H](CC[C@@H](C)[C@H]1CC[C@H]2[C@@H]3CC=C4C[C@@H](O)CC[C@]4(C)[C@H]3CC[C@]12C)C(C)C", "Potency": "inactive"}, {"smiles": "CC/C(=C(/CC)c1ccc(OP(=O)(O)O)cc1)c1ccc(OP(=O)(O)O)cc1", "Potency": "inactive"}, {"smiles": "CC(C)CCC[C@@H](C)[C@H]1CC[C@H]2[C@@H]3CC[C@@H]4C[C@H](O)CC[C@]4(C)[C@H]3CC[C@]12C", "Potency": "inactive"}, {"smiles": "NC(=O)[C@H]1O[C@@H](O)[C@H](O)[C@@H](O)[C@@H]1O", "Potency": "inactive"}, {"smiles": "Cc1cccc(C)c1NC(=O)C1CCCCN1C", "note": "(stereo not drawn)", "Potency": "inactive"}, {"smiles": "O=C(CCCN1CCC(C(=O)c2ccc(F)cc2)CC1)c1ccc(F)cc1", "Potency": "0.0891 µM (active)"}, {"smiles": "CC(C)[C@H](N)C(=O)OCC(CO)OCn1cnc2c(=O)[nH]c(N)nc21", "note": "(stereo partly drawn)", "Potency": "inactive"}, {"smiles": "Cc1cccc(Nc2ncccc2C(=O)O)c1C", "Potency": "inactive"}, {"smiles": "CCN(CC)CCOC(=O)c1cccnc1", "Potency": "inactive"}, {"smiles": "O=C1c2ccccc2C(=O)C1c1ccc(Cl)cc1", "Potency": "inactive"}, {"smiles": "CN[C@@H]1[C@H](O[C@H]2[C@H](O[C@H]3[C@H](O)[C@@H](O)[C@H](N=C(N)N)[C@@H](O)[C@@H]3N=C(N)N)O[C@@H](C)[C@]2(O)CO)O[C@@H](CO)[C@H](O)[C@H]1O", "Potency": "inactive"}, {"smiles": "CC(CC=O)CCCC(C)(C)O", "note": "(stereo not drawn)", "Potency": "inactive"}, {"smiles": "CC1CCC(NC(=O)N(CCCl)N=O)CC1", "note": "(stereo not drawn)", "Potency": "inactive"}, {"smiles": "CC(C)c1nc(N(C)S(C)(=O)=O)nc(-c2ccc(F)cc2)c1/C=C/C(O)CC(O)CC(=O)O", "note": "(stereo not drawn)", "Potency": "14.1 µM (active)"}, {"smiles": "CCCCC[C@H](O)/C=C/[C@@H]1[C@H]2C/C(=C/CCCC(=O)O)O[C@H]2C[C@H]1O", "Potency": "inactive"}, {"smiles": "CCN(CC)CCOc1ccccc1OC", "Potency": "inactive"}, {"smiles": "COc1ccc2c(=O)c(C)c(-c3ccccc3)oc2c1CN(C)C", "Potency": "inactive"}, {"smiles": "N[C@H](CC(=O)O)C(=O)O", "Potency": "inactive"}, {"smiles": "c1ccc2c(c1)OCC(CN1CCCCC1)O2", "note": "(stereo not drawn)", "Potency": "inactive"}, {"smiles": "CCOC(=O)[C@H](CS)NCCN[C@@H](CS)C(=O)OCC", "Potency": "inactive"}, {"smiles": "Cc1c(C)c2c(c(C)c1OC(=O)CCC(=O)O)CC[C@@](C)(CCC[C@H](C)CCC[C@H](C)CCCC(C)C)O2", "Potency": "inactive"}, {"smiles": "CC(O)[C@@H]1NC(=O)[C@H](Cc2ccccc2)NC(=O)[C@H](C(C)O)NC(=O)[C@H](CCCCN)NC(=O)[C@H](Cc2c[nH]c3ccccc23)NC(=O)[C@H](Cc2ccccc2)NC(=O)[C@H](Cc2ccccc2)NC(=O)[C@H](CC(N)=O)NC(=O)[C@H](CCCCN)NC(=O)[C@@H](NC(=O)CNC(=O)[C@H](C)N)CSSC[C@@H](C(=O)O)NC(=O)[C@H](CO)NC1=O", "note": "(stereo partly drawn)", "Potency": "inactive"}, {"smiles": "O=S(=O)(O)CCCS(=O)(=O)O", "Potency": "inactive"}, {"smiles": "CNC(=O)[C@H](Cc1c[nH]c2ccccc12)NC(=O)[C@@H](CC(=O)NO)CC(C)C", "Potency": "inactive"}, {"smiles": "COC(=O)CC[C@H](N)C(=O)O", "Potency": "inactive"}, {"smiles": "CCCCCCCCCCCC(=O)N(CCO)CCO", "Potency": "inactive"}]}]}
